# According to PubChem BioAssay AID602144 (Vanderbilt Specialized Chemistry Center, 2011):
# Calls of active or inactive are those of the source. Cut-off read from the data, not from the text of the source: active = remaining activity below about 50%; inactive = the rest.
# Biological target: Phospholipase D1 (Homo sapiens) (UniProt Q13393)
# Test: cellular phospholipase D1 activity inhibition – Calu-1 cells, single concentration (AID 602144);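 note: tested at 200 nM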
# Conditions: cellular PLD1 activity, stronger effect = lower value
# Chain of Phospholipase D1 (Homo sapiens) (Q13393 whole entry, looked up): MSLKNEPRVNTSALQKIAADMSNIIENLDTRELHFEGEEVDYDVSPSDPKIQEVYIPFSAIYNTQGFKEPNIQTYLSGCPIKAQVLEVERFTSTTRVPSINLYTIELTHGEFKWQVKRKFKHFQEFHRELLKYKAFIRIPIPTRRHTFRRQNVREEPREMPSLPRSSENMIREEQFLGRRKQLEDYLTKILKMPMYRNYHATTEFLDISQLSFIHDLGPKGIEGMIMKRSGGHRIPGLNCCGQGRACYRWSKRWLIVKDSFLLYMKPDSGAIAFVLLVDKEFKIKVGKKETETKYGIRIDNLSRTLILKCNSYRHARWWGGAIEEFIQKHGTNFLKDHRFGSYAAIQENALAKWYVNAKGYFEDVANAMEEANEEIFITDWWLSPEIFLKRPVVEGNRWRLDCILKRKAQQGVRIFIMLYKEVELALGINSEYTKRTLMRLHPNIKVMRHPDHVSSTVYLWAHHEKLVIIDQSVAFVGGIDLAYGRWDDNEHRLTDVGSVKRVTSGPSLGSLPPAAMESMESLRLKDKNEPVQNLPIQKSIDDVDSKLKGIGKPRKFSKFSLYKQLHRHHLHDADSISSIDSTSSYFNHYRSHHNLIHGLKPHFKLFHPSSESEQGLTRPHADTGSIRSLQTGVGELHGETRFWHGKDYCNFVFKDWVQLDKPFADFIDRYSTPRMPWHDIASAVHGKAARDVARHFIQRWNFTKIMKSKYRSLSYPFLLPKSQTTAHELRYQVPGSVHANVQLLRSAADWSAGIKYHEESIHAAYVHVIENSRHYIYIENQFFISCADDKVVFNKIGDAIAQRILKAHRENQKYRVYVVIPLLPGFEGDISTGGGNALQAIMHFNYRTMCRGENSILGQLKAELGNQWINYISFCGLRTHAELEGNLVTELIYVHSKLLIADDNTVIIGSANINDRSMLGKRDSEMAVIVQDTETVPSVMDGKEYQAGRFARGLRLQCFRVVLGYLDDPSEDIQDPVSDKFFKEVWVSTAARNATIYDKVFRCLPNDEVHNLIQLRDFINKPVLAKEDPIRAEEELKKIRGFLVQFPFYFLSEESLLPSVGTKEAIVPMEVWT
# Chain of Phospholipase D1 (Homo sapiens) (Q13393 whole entry, looked up): as above
row,SMILES,remaining activity
1,C[C@@H](CN1CCC2(CC1)CN(S(C)(=O)=O)c1ccccc12)NC(=O)c1cnc2ccccc2c1,118% (inactive)
2,CS(=O)(=O)N1CC2(CCN(CCNC(=O)c3cnc4ccccc4c3)CC2)c2ccccc21,99.4% (inactive)
3,O=C(NCCN1CCC(C(=O)NCCc2ccccn2)CC1)c1ccc2ccccc2c1,101% (inactive)
4,O=C(NCCN1CC=C(n2c(=O)[nH]c3ccccc32)CC1)C1CC1c1ccccc1 (centres undefined),0% (active)
5,O=C(NCCN1CCC(n2c(=O)[nH]c3cc(Cl)ccc32)CC1)c1ccc(Cl)cc1,7.16% (active)
6,CC(C(=O)NCCN1CCN(c2ccncc2)CC1)(c1ccccc1)c1ccccc1,204% (inactive)
7,C[C@@H](CN1CCC(n2c(=O)[nH]c3ccccc32)CC1)NC(=O)c1cc2ccccc2[nH]1,8.14% (active)
8,Cc1ccc(S(=O)(=O)NCCN2CCC(n3c(=O)[nH]c4ccccc43)CC2)cc1,104% (inactive)
9,O=c1[nH]c2ccccc2n1C1CCN(CCN2CCCC2)CC1,112% (inactive)
10,Cc1ccc(NC(=S)NCCN2CCC(n3c(=O)[nH]c4ccccc43)CC2)cc1,152% (inactive)
11,O=c1[nH]c2ccccc2n1C1CCN(CCNS(=O)(=O)c2ccc([N+](=O)[O-])cc2)CC1,119% (inactive)
12,C[C@@H](CN1CCC(n2c(=O)[nH]c3ccccc32)CC1)NC(=O)c1cc2ccccc2s1,28% (active)
13,O=C(c1ccc(Cl)cc1)N1CCC2(CC1)C(=O)NCN2c1ccccc1,102% (inactive)
14,COc1ccc(S(=O)(=O)NCCN2CCC(n3c(=O)[nH]c4ccccc43)CC2)cc1OC,115% (inactive)
